Assay results published in PubChem BioAssay (Tox21).
Records with an inconclusive call do not appear. The source made the active and inactive calls. Unless noted, calls come from the whole dose curve; as a rule, active = well fitted curve in the direction sought with a large enough effect in the repeat runs; inconclusive = weak or mixed curves; inactive = no such curve, though single readings can be large; an effect the other way counts as inactive or inconclusive.

Tests used:
[1] = qHTS assay to identify small molecule antagonists of the estrogen related receptor (ERR) signaling pathway from Tox21 library - cell viability counter screen (AID 1224834); note: nearly all actives have a fitted effect of over 30% in size
Procedure, shortened: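 After 17.5 h of compound exposure at 37 C, ERR cells are incubated with CellTiter-Fluor for 30 min and fluorescence intensity serves as the viability measure.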

[2] = target: Luciferin 4-monooxygenase (Photinus pyralis) (UniProt P08659); experiment: qHTS assay to identify small molecule inhibitors of firefly luciferase (AID 1224835); note: nearly all actives have a fitted effect of over 25% in size; note: potency is the fitted concentration of half-maximal effect
Chain of Luciferin 4-monooxygenase (Photinus pyralis) (P08659 whole entry, looked up): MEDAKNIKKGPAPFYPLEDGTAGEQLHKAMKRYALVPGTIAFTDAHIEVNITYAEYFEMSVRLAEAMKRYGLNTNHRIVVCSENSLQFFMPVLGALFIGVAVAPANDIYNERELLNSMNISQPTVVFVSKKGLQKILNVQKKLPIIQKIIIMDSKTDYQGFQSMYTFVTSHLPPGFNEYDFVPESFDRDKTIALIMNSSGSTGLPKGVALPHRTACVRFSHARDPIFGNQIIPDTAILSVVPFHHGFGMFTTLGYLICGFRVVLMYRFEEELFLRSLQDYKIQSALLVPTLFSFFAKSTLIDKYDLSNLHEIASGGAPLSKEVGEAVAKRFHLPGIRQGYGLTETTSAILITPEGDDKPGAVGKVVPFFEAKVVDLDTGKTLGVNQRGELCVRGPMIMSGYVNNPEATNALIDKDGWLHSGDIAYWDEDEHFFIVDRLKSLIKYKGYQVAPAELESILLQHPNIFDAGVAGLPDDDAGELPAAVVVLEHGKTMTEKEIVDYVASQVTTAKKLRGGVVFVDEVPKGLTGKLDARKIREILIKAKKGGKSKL
Procedure, shortened: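 Quantitative HTS format; KM concentrations of both substrates. Purified P. pyralis FLuc activity quantified from luminescence images.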

[3] = qHTS assay to identify small molecule agonists of the constitutive androstane receptor (CAR) signaling pathway - cell viability counter screen (AID 1224836); note: nearly all actives have a fitted effect of over 45% in size
Procedure, shortened: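 23 h treatment, 37 C, 5% CO2. Cell line: HepG2 stably expressing hCAR with a CYP2B6-2.2kb construct. Co-treatment: PK11195, 0.75 uM final. Read-out: CellTiter-Fluor fluorescence intensity.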

[4] = qHTS assay to identify small molecule antagonists of the constitutive androstane receptor (CAR) signaling pathway - cell viability counter screen (AID 1224837); note: nearly all actives have a fitted effect of over 45% in size
Procedure, shortened: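 Counter screen run in HepG2-CYP2B6-hCAR cells: 4 hr settle, compound titration (15 concentrations) with 50 nM CITCO, 23 hr at 37 C/5% CO2, CellTiter-Fluor fluorescence.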

[5] = qHTS assay to identify small molecule antagonists of the estrogen related receptor signaling pathway with the pleiotropic PPARgamma coactivator (PGC) from Tox21 10K library - cell viability counter screen (AID 1224840; active = well fitted cell-killing curve with a large enough effect in the repeat runs, not every such curve was filed as active; note: nearly all actives have a fitted effect of over 40% in size)
Procedure, shortened: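 Following seeding of 2,000 PGC/ERR cells/well and 6 hours' incubation, test compounds were delivered in DMSO. The plates then sat 17.5 hours at 37 C before a fluorogenic live-cell protease reagent (CellTiter-Fluor) was read after 30 min.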

[6] = qHTS assay to identify small molecule agonists of the hypoxia (HIF-1) signaling pathway - cell viability counter screen (AID 1224844; calls by dose curve; note: nearly all actives have a fitted effect of over 50% in size)
Procedure, shortened: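 Cells (HRE-bla ME-180, 2,000 per well) sat 5 hrs at 37C, got compound for 17 hrs, were read for CCF4-AM FRET, and were finally lysed with CellTiter-Glo for a 30 min room-temperature luminescence read.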

[7] = qHTS assay to identify small molecule agonists of H2AX (AID 1224845; active = well fitted activation curve with a large enough effect in the signal ratio in the repeat runs, not every such curve was filed as active; the % refers to the signal ratio; note: potency is the fitted concentration of half-maximal effect)
Procedure, shortened: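 Wild-type CHO-K1 cells plated overnight, then exposed 3 hr at 37C to compounds at 15 concentrations (0.76% DMSO). Lysed, then HTRF anti-pH2AX(S139)-cryptate/anti-H2AX-d2 detection after 24 hr at room temperature; emissions 665 and 620 nm.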

[8] = qHTS assay to identify small molecule agonists of the hypoxia (HIF-1) signaling pathway (AID 1224846; active = well fitted activation curve with a large enough effect in the signal ratio in the repeat runs, not every such curve was filed as active; the % refers to the signal ratio)
Procedure, shortened: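 A low-serum medium (0.5% dialyzed FBS) holding 2,000 HRE-bla ME-180 cells per well is preincubated for 5 hrs, dosed with compounds by pintool, and kept a further 17 hrs at 37C, 5% CO2 before CCF4-AM FRET detection of beta-lactamase.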

[9] = qHTS assay to identify small molecule agonists of H2AX - cell viability counter screen (AID 1224847; calls by dose curve; note: top concentration of the series differs between compounds; nearly all actives have a fitted effect of over 30% in size)
Procedure, shortened: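 Compounds tested at 15 concentrations were incubated 3 hr at 37C with wild-type CHO-K1 cells; cellular ATP-based luminescence (CellTiter-Glo) indicated viability.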

[10] = qHTS RealTime-Glo MT Cell Viability Assay in HepG2 cells - 24 hour (AID 1224867); note: nearly all actives have a fitted effect of over 50% in size
Procedure, shortened: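 Luminescence read-out: viable HepG2 cells reduce a prosubstrate to a NanoLuc substrate, giving a signal proportional to live cell number. Reads taken at 0, 8, 16, 24, 32 and 40 h of compound exposure at 37 C.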

[11] = A CellTox Green Cytotoxicity Assay to monitor cytotoxicity in HEK293 cells - 0 hour (AID 1224869); note: nearly all actives have a fitted effect of over 50% in size
Procedure, shortened: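 Fluorescence intensity, read at 0, 8, 16, 24, 32 and 40 h of compound treatment, reflected dye binding to DNA of dead HEK293 cells; compounds (23 nL, DMSO) were added 5 h after plating cells with reagent.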

[12] = qHTS RealTime-Glo MT Cell Viability Assay in HepG2 cells - 40 hour (AID 1224870); note: nearly all actives have a fitted effect of over 50% in size
Procedure, shortened: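 HepG2 cells mixed with RealTime-Glo MT reagents (NanoLuc plus cell-permeant prosubstrate) were seeded at 600 cells/well, incubated 5 h at 37 C/5% CO2, then pinned with compounds in DMSO; nonlytic luminescence tracked viability during 40 h treatment.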

[13] = target: Nuclear receptor subfamily 1 group I member 3 (Homo sapiens) (UniProt Q14994); experiment: qHTS assay to identify small molecule agonists of the constitutive androstane receptor (CAR) signaling pathway (AID 1224839); note: nearly all actives have a fitted effect of over 15% in size; note: potency is the fitted concentration of half-maximal effect;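 for activation: HepG2 cells stably carrying human CAR and a CYP2B6 luciferase reporter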
Chain of Nuclear receptor subfamily 1 group I member 3 (Homo sapiens) (Q14994 whole entry, looked up): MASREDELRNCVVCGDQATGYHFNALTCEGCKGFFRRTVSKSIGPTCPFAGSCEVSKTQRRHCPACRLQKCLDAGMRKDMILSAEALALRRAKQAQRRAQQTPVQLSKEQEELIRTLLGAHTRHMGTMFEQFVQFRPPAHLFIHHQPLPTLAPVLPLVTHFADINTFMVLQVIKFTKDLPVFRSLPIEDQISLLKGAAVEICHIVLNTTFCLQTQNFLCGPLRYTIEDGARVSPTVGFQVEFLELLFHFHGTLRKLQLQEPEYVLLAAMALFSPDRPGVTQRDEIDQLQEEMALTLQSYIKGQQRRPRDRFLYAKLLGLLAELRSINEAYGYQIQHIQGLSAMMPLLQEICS
Procedure, shortened: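 Compounds tested at 15 concentrations on HepG2 cells stably harbouring hCAR and CYP2B6-2.2kb reporter constructs, co-treated with PK11195 (0.75 uM final), 24 h at 37 C; luminescent reporter signal quantified.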

[14] = qHTS RealTime-Glo MT Cell Viability Assay in HEK293 cells - 32 hour (AID 1224868); note: nearly all actives have a fitted effect of over 50% in size; note: potency is the fitted concentration of half-maximal effect
Procedure, shortened: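 Nonlytic real-time viability readout: viable cells convert prosubstrate to NanoLuc substrate, giving luminescence proportional to live cell number. HEK293, 600 cells/well, compound added after 5 h, continuous culture at 37 C.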

[15] = target: Thyrotropin receptor (Homo sapiens) (UniProt P16473); experiment: qHTS assay to identify small molecule agonists of the thyroid stimulating hormone receptor (TSHR) signaling pathway (AID 1224843; calls by dose curve; note: nearly all actives have a fitted effect of over 45% in size)
Chain of Thyrotropin receptor (Homo sapiens) (P16473 whole entry, looked up): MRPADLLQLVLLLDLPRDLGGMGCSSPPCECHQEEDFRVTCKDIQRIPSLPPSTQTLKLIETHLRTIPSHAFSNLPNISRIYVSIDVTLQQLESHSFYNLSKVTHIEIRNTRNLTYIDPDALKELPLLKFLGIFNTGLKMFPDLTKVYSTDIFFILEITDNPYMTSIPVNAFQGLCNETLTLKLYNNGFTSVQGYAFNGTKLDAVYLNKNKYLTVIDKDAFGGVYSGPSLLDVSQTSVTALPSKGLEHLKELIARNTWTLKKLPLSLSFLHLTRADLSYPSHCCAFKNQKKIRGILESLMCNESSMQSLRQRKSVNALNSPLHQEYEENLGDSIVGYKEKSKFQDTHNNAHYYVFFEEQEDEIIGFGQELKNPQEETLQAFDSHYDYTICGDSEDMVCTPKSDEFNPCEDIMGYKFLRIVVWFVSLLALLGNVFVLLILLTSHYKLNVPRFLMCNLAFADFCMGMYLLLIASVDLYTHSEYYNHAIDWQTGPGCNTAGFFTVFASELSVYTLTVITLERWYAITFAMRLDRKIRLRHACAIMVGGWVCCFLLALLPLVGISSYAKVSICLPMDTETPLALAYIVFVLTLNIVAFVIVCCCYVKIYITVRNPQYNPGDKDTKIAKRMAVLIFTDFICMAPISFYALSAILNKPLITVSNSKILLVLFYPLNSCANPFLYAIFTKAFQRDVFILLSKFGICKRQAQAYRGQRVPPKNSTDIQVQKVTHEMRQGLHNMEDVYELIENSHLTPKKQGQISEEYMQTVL
Procedure, shortened: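 Cell line HEK293 with TSHR; density 800/well. Exposure 30 min RT. Readout HTRF cAMP (cAMP-d2/anti-cAMP-cryptate), 1 h RT before reading.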

[16] = qHTS assay to identify small molecule antagonists of the estrogen related receptor signaling pathway with the pleiotropic PPARgamma coactivator (PGC) from Tox21 10K library (AID 1224841; call rule not given here)
Procedure, shortened: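 qHTS antagonist format: PGC/ERR cells, 2k/well, compound in DMSO by pin transfer after 6 h attachment, 18 h treatment at 37 C, One-Glo luminescence read at 30 min.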

[17] = qHTS assay to identify small molecule agonists of the estrogen related receptor signaling pathway with the pleiotropic PPARgamma coactivator (PGC) from Tox21 10K library (AID 1224842); note: nearly all actives have a fitted effect of over 15% in size
Procedure, shortened: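 PGC/ERR reporter cells (NTP line) were seeded 2,000 per well, rested 6 h at 37 C/5% CO2, then pin-dosed with compounds in DMSO for 18 h at 37 C; luciferase read by One-Glo luminescence after 30 min at room temperature.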

[18] = qHTS assay to identify small molecule antagonists of the estrogen related receptor (ERR) signaling pathway from Tox21 library (AID 1224848); note: nearly all actives have a fitted effect of over 50% in size
Procedure, shortened: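 Screening used an ERR reporter line supplied by NTP, exposed for 18 h at 37 C to library compounds delivered in DMSO. Signal was luciferase luminescence developed with ONE-Glo at room temperature for 30 min.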

[19] = qHTS assay to identify small molecule agonists of the estrogen related receptor (ERR) signaling pathway from Tox21 library (AID 1224849; calls by dose curve; note: nearly all actives have a fitted effect of over 15% in size); conditions: ERR reporter cell line, ONE-Glo luciferase, 18 h; at 92.4 µM (top of the series) unless noted
Procedure, shortened: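 Screening used an NTP-provided ERR luciferase cell line. Compounds in DMSO were added 6 h after seeding and left 18 h at 37 C before a 30 min ONE-Glo step and luminescence reading.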
% is set by controls: 0 for no effect and ±100 for the full control effect.

CCC(C(=O)OCCOCCN(CC)CC)c1ccccc1 (stereo unspecified)
inactive: Potency [1] | Potency [2] | Potency [3] | Potency [4] | Potency [5] | Potency [6] | Potency [7] | outcome [8] | Potency [9] | Potency [10] | Potency [11] | Potency [12]

CCN(CC)CCNC(=O)c1ccc(NC(C)=O)cc1
inactive: Potency [1] | Potency [2] | Potency [3] | Potency [4] | Potency [13] | Potency [5] | Potency [6] | Potency [7] | Potency [9] | Potency [10] | Potency [14] | Potency [12]

CC(=O)Nc1ccc(N)cc1
inactive: Potency [1] | Potency [2] | Potency [3] | Potency [4] | Potency [5] | Potency [15] | Potency [6] | Potency [7] | Potency [9] | Potency [10] | Potency [14] | Potency [11] | Potency [12]

CCOC(=O)C(C)Oc1ccc(Oc2nc3ccc(Cl)cc3o2)cc1 (stereo unspecified)
inactive: Potency [1] | Potency [3] | Potency [4] | Potency [5] | Potency [16] | Potency [17] | Potency [6] | Potency [7] | outcome [8] | Potency [9] | Potency [18] | activity change, positive = activation [19] -11.6% | Potency [11]
active: Potency [2] 39.9 µM

OC(CCCN1CCCCC1)(c1ccccc1)c1ccccc1
inactive: Potency [1] | Potency [2] | Potency [3] | Potency [4] | Potency [13] | Potency [16] | Potency [17] | Potency [15] | Potency [6] | Potency [7] | Potency [9] | Potency [18] | activity change, positive = activation [19] 2.99% [at 42.5 µM] | Potency [10] | Potency [14] | Potency [11] | Potency [12]

CCCCN(CCCC)CCCOC(=O)c1ccc(N)cc1
active: Potency [13] 26.6 µM
inactive: Potency [1] | Potency [2] | Potency [3] | Potency [4] | Potency [5] | Potency [15] | Potency [6] | Potency [7] | Potency [9] | Potency [10] | Potency [14] | Potency [11] | Potency [12]

CCCCCCCCCCCC[N+](C)(C)CC(=O)[O-]
inactive: Potency [1] | Potency [2] | Potency [3] | Potency [4] | Potency [13] | Potency [5] | Potency [15] | Potency [6] | Potency [7] | outcome [8] | Potency [10] | Potency [14] | Potency [11] | Potency [12]

O=S1OCCO1
inactive: Potency [1] | Potency [2] | Potency [3] | Potency [4] | Potency [5] | Potency [16] | Potency [17] | Potency [15] | Potency [6] | Potency [7] | outcome [8] | Potency [9] | Potency [18] | activity change, positive = activation [19] 6.2% | Potency [10] | Potency [14] | Potency [11] | Potency [12]

Cc1ccccc1N1C(=O)c2cc(S(N)(=O)=O)c(Cl)cc2NC1C (stereo unspecified)
inactive: Potency [1] | Potency [2] | Potency [3] | Potency [4] | Potency [5] | Potency [15] | Potency [6] | Potency [7] | Potency [9] | Potency [10] | Potency [14] | Potency [11] | Potency [12]

O=C1NCCN1
inactive: Potency [1] | Potency [2] | Potency [3] | Potency [4] | Potency [5] | Potency [16] | Potency [17] | Potency [15] | Potency [6] | Potency [7] | outcome [8] | Potency [9] | Potency [18] | activity change, positive = activation [19] 2.98% | Potency [10] | Potency [14] | Potency [11] | Potency [12]

CO[Si](C)(OC)OC
inactive: Potency [1] | Potency [2] | Potency [3] | Potency [4] | Potency [5] | Potency [15] | Potency [6] | Potency [7] | Potency [9] | Potency [10] | Potency [14] | Potency [11] | Potency [12]

Nc1nc(Cl)nc2c1ncn2[C@@H]1O[C@H](CO)[C@@H](O)[C@@H]1F
inactive: Potency [1] | Potency [2] | Potency [3] | Potency [4] | Potency [5] | Potency [15] | Potency [6] | outcome [8] | Potency [9] | Potency [10] | Potency [11] | Potency [12]
active: Potency [7] 1.56 µM | Potency [14] 4.77 µM

CC(N)CN (stereo unspecified)
inactive: Potency [1] | Potency [2] | Potency [3] | Potency [4] | Potency [5] | Potency [15] | Potency [6] | Potency [7] | outcome [8] | Potency [9] | Potency [10] | Potency [14] | Potency [12]

C/C=C(\C)C(=O)OCCC(C)CCC=C(C)C (stereo unspecified)
inactive: Potency [1] | Potency [2] | Potency [3] | Potency [4] | Potency [5] | Potency [6] | Potency [7] | outcome [8] | Potency [9] | Potency [10] | Potency [14] | Potency [11] | Potency [12]

C=C(C)C(=O)OCCOC(=O)CC(C)=O
inactive: Potency [1] | Potency [2] | Potency [3] | Potency [4] | Potency [5] | Potency [15] | Potency [6] | Potency [7] | outcome [8] | Potency [9] | Potency [10] | Potency [14] | Potency [11] | Potency [12]

Nc1nccs1
inactive: Potency [1] | Potency [2] | Potency [3] | Potency [4] | Potency [5] | Potency [6] | Potency [7] | outcome [8] | Potency [9] | Potency [10] | Potency [11] | Potency [12]

CC(C)(O)c1ccccc1CC[C@@H](SCC1(CC(=O)O)CC1)c1cccc(/C=C/c2ccc3ccc(Cl)cc3n2)c1
inactive: Potency [1] | Potency [2] | Potency [3] | Potency [4] | Potency [5] | Potency [16] | Potency [17] | Potency [15] | Potency [6] | Potency [7] | Potency [9] | Potency [18] | activity change, positive = activation [19] 1.93% [at 42.5 µM] | Potency [10] | Potency [14] | Potency [11] | Potency [12]
